# From PubChem BioAssay AID1159580 (chemical genetic matrix, 2015)
# In all, about 5,500 compounds went through this assay and about 2,000 (36%) were called active. Another 18% or so got no clear call; they are omitted. The list shows a part of the results. Unmarked numbers belong to inactive results. Rule as the data show it: active = normalized growth mostly below about 0.91 (no sharp cut-off); inconclusive = no clear call, values can overlap the other calls; inactive = mostly above about 0.92.
# Assay: chemical genetic growth profiling, strain panel (AID 1159580);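 also: tested at 20 µM; growth read once vehicle control cultures reached saturation at 30 °C; 1 = growth at the plate median or of vehicle wells; lower values mean less growth of the strain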
# Conditions: S. cerevisiae deletion strains, growth OD
# [1] = locus YDL101C, strain DUN1, hits give low values
# [2] = locus YHR030C, strain SLT2, hits give low values
# [3] = locus YAR019C, strain CDC15, hits give low values
# [4] = locus YBL105C, strain PKC1, hits give low values
# [5] = locus YBR135W, strain CKS1, hits give low values
# [6] = locus YBR136W, strain MEC1, hits give low values
# [7] = locus YBR160W, strain CDC28, hits give low values
# [8] = locus YDL017W, strain CDC7, hits give low values
# [9] = locus YDL028C, strain MPS1, hits give low values
# [10] = locus YDL108W, strain KIN28, hits give low values
# [11] = locus YDL132W, strain cdc53, hits give low values
# [12] = locus YDL214C, strain PRR2, hits give low values
# [13] = locus YDR052C, strain DBF4, hits give low values
# [14] = locus YDR054C, strain cdc34, hits give low values
# [15] = locus YDR226W, strain ADK1, hits give low values
# [16] = locus YDR477W, strain SNF1, hits give low values
# [17] = locus YER123W, strain YCK3, hits give low values
# [18] = locus YER133W, strain GLC7, hits give low values
# [19] = locus YFL009W, strain cdc4, hits give low values
# [20] = locus YFL029C, strain CAK1, hits give low values
# [21] = locus YFR003C, strain YPI1, hits give low values
# [22] = locus YFR019W, strain FAB1, hits give low values
# [23] = locus YFR028C, strain CDC14, hits give low values
# [24] = locus YGR040W, strain KSS1, hits give low values
# [25] = locus YGR052W, strain FMP48, hits give low values
# [26] = locus YGR092W, strain DBF2, hits give low values
# [27] = locus YHR079C, strain IRE1, hits give low values
# [28] = locus YHR082C, strain KSP1, hits give low values
# [29] = locus YHR205W, strain SCH9, hits give low values
# [30] = locus YIL147C, strain SLN1, hits give low values
# [31] = locus YJL095W, strain BCK1, hits give low values
# [32] = locus YJL128C, strain PBS2, hits give low values
# [33] = locus YJL157C, strain FAR1, hits give low values
# [34] = locus YJR016C, strain ILV3, hits give low values
# [35] = locus YJR066W, strain TOR1 (second series), hits give low values
# [36] = locus YJR066W, strain TOR1, hits give low values
# [37] = locus YKL048C, strain ELM1, hits give low values
# [38] = locus YKL067W, strain YNK1, hits give low values
# [39] = locus YKL101W, strain HSL1, hits give low values
# [40] = locus YKL193C, strain SDS22, hits give low values
# [41] = locus YKL203C, strain TOR2, hits give low values
# [42] = locus YLR113W, strain HOG1, hits give low values
# [43] = locus YLR133W, strain CKI1, hits give low values
# [44] = locus YLR403W, strain SFP1, hits give low values
# [45] = locus YML070W, strain DAK1, hits give low values
# [46] = locus YMR001C, strain CDC5, hits give low values
# [47] = locus YMR205C, strain PFK2 (second series), hits give low values
# [48] = locus YMR277W, strain FCP1, hits give low values
# [49] = locus YNL006W, strain LST8, hits give low values
# [50] = locus YNL020C, strain ARK1, hits give low values
# [51] = locus YNL161W, strain CBK1, hits give low values
# [52] = locus YNL183C, strain NPR1, hits give low values
# [53] = locus YNL207W, strain RIO2, hits give low values
# [54] = locus YNL222W, strain SSU72, hits give low values
# [55] = locus YNL307C, strain MCK1 (second series), hits give low values
# [56] = locus YOL078W, strain AVO1, hits give low values
# [57] = locus YOL136C, strain PFK27, hits give low values
# [58] = locus YOR061W, strain CKA2, hits give low values
# [59] = locus YOR119C, strain RIO1, hits give low values
# [60] = locus YOR231W, strain MKK1, hits give low values
# [61] = locus YOR329C, strain SCD5, hits give low values
# [62] = locus YPL031C, strain PHO85, hits give low values
# [63] = locus YPL153C, strain RAD53, hits give low values
# [64] = locus YPL204W, strain HRR25, hits give low values
# [65] = locus YPL209C, strain IPL1, hits give low values
# [66] = locus YPL256C, strain CLN2, hits give low values
# [67] = locus YPR025C, strain CCL1, hits give low values
# [68] = locus YPR106W, strain ISR1, hits give low values
# [69] = locus YPR111W, strain DBF20, hits give low values
# [70] = strain NNK1, hits give low values
# [71] = strain TSCII, hits give low values
smiles,measurement,setting,value
CCOC(=O)C(=CNNS(=O)(=O)c1cc(C(F)(F)F)cc(C(F)(F)F)c1)C(=O)OCC,normalized growth,"locus YAL013W, strain DEP1, hits give low values",1.01
same,normalized growth,"locus YBR229C, strain ROT2, hits give low values",0.997
same,normalized growth,"locus YCL061C, strain MRC1, hits give low values",0.979
same,normalized growth,[1],0.929
same,normalized growth,"locus YDL134C, strain PPH21, hits give low values",1
same,normalized growth,"locus YDR150W, strain NUM1, hits give low values",1
same,normalized growth,"locus YEL061C, strain CIN8, hits give low values",1.01
same,normalized growth,"locus YGR078C, strain PAC10, hits give low values",0.967
same,normalized growth,[2],1
same,normalized growth,"locus YHR087W, strain rtc3, hits give low values",0.96
same,normalized growth,"locus YJR043C, strain POL32, hits give low values",0.973
same,normalized growth,"locus YKL190W, strain CNB1, hits give low values",0.992
same,normalized growth,"locus YLR039C, strain RIC1, hits give low values",0.931
same,normalized growth,"locus YLR058C, strain SHM2 (second series), hits give low values",0.954
same,normalized growth,"locus YLR085C, strain ARP6, hits give low values",1.03
same,normalized growth,"locus YLR262C, strain YPT6, hits give low values",0.968
same,normalized growth,"locus YML094W, strain GIM5, hits give low values",0.988
same,normalized growth,"locus YMR219W, strain ESC1, hits give low values",0.989
same,normalized growth,"locus YMR263W, strain SAP30, hits give low values",1.04
same,normalized growth,"locus YNL128W, strain TEP1, hits give low values",0.945
same,normalized growth,"locus YNL298W, strain CLA4 (second series), hits give low values",1
same,normalized growth,"locus YNL322C, strain KRE1, hits give low values",0.993
same,normalized growth,"locus YNR030W, strain Alg12, hits give low values",1
same,normalized growth,"locus YPL055C, strain LGE1, hits give low values",1.03
same,normalized growth,"locus YPL241C, strain CIN2, hits give low values",1.02
same,normalized growth,"locus YPR135W, strain CTF4, hits give low values",0.964
O=S(=O)(Nc1csc(C(F)(F)F)c1-c1ccccc1)c1cc(Br)c(Br)s1,normalized growth,[3],0.957
same,normalized growth,[4],0.952
same,normalized growth,[5],0.96
same,normalized growth,[6],0.93
same,normalized growth,[7],0.961
same,normalized growth,[8],0.955
same,normalized growth,[9],0.935
same,normalized growth,[1],0.968
same,normalized growth,[10],0.939
same,normalized growth,[11],0.971
same,normalized growth,[12],0.927
same,normalized growth,[13],0.961
same,normalized growth,[14],0.96
same,normalized growth,[15],0.953
same,normalized growth,[16],0.91
same,normalized growth,[17],0.899
same,normalized growth,[18],0.959
same,normalized growth,[19],0.968
same,normalized growth,[20],0.949
same,normalized growth,[21],0.961
same,normalized growth,[22],0.852
same,normalized growth,[23],0.974
same,normalized growth,[24],0.912
same,normalized growth,[25],0.873
same,normalized growth,[26],0.804
same,normalized growth,[2],0.305 (active)
same,normalized growth,[27],0.814
same,normalized growth,[28],0.654
same,normalized growth,[29],0.887
same,normalized growth,[30],0.951
same,normalized growth,[31],0.911
same,normalized growth,[32],0.956
same,normalized growth,[33],0.948
same,normalized growth,[34],0.962
same,normalized growth,[35],0.962
same,normalized growth,[36],0.861
same,normalized growth,[37],0.894
same,normalized growth,[38],0.943
same,normalized growth,[39],0.79
same,normalized growth,[40],0.964
same,normalized growth,[41],0.964
same,normalized growth,[42],0.8 (active)
same,normalized growth,[43],0.871
same,normalized growth,[44],0.906
same,normalized growth,[45],0.897
same,normalized growth,[46],0.957
same,normalized growth,[47],0.907
same,normalized growth,[48],0.968
same,normalized growth,[49],0.973
same,normalized growth,[50],0.837
same,normalized growth,[51],0.957
same,normalized growth,[52],0.814
same,normalized growth,[53],0.959
same,normalized growth,[54],0.955
same,normalized growth,[55],0.81
same,normalized growth,[56],0.964
same,normalized growth,[57],0.878
same,normalized growth,[58],0.696
same,normalized growth,[59],0.948
same,normalized growth,[60],0.879
same,normalized growth,[61],0.954
same,normalized growth,[62],0.844
same,normalized growth,[63],0.88
same,normalized growth,[64],0.89
same,normalized growth,[65],0.96
same,normalized growth,[66],0.712 (active)
same,normalized growth,[67],0.958
same,normalized growth,[68],0.961
same,normalized growth,[69],0.943
same,normalized growth,[70],0.966
same,normalized growth,[71],0.963
Cc1noc(C)c1S(=O)(=O)Nc1csc(C(F)(F)F)c1-c1ccccc1,normalized growth,[3],0.976
same,normalized growth,[4],0.982
same,normalized growth,[5],0.983
same,normalized growth,[6],0.978
same,normalized growth,[7],0.982
same,normalized growth,[8],0.979
same,normalized growth,[9],0.973
same,normalized growth,[1],0.97
same,normalized growth,[10],0.985
same,normalized growth,[11],0.977
same,normalized growth,[12],0.997
same,normalized growth,[13],0.979
same,normalized growth,[14],0.973
same,normalized growth,[15],0.979
same,normalized growth,[16],1.04
same,normalized growth,[17],1.05
same,normalized growth,[18],1.02
same,normalized growth,[19],0.969
same,normalized growth,[20],0.979
same,normalized growth,[21],0.983
same,normalized growth,[22],1.01
same,normalized growth,[23],0.97
same,normalized growth,[24],1.04
same,normalized growth,[25],1.12
same,normalized growth,[26],1.02
same,normalized growth,[2],1.09
same,normalized growth,[27],1.06
same,normalized growth,[28],1.08
same,normalized growth,[29],1
same,normalized growth,[30],0.975
same,normalized growth,[31],1.07
same,normalized growth,[32],0.957
same,normalized growth,[33],1.01
same,normalized growth,[34],0.982
same,normalized growth,[35],1.04
same,normalized growth,[36],1.07
same,normalized growth,[37],0.973
same,normalized growth,[38],1
same,normalized growth,[39],0.978
same,normalized growth,[40],0.976
same,normalized growth,[41],1.08
same,normalized growth,[42],1.04
same,normalized growth,[43],1.01
same,normalized growth,[44],1.05
same,normalized growth,[45],1.04
same,normalized growth,[46],0.971
same,normalized growth,[47],0.995
same,normalized growth,[48],0.98
same,normalized growth,[49],0.98
same,normalized growth,[50],0.993
same,normalized growth,[51],0.972
same,normalized growth,[52],1.06
same,normalized growth,[53],0.978
same,normalized growth,[54],0.98
same,normalized growth,[55],1
same,normalized growth,[56],0.978
same,normalized growth,[57],1.02
same,normalized growth,[58],0.985
same,normalized growth,[59],1.02
same,normalized growth,[60],1.05
same,normalized growth,[61],0.975
same,normalized growth,[62],1.03
same,normalized growth,[63],1.04
same,normalized growth,[64],1.04
same,normalized growth,[65],0.975
same,normalized growth,[66],1.01
same,normalized growth,[67],0.98
same,normalized growth,[68],0.981
same,normalized growth,[69],0.97
same,normalized growth,[70],0.964
same,normalized growth,[71],0.983
